This is part of a sample that, as a whole, favours compounds with a hit. Of some 83,000 tested, about 20% had one in any assay.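 Plates (96-well) were seeded with cells, treated with compound at one concentration, and incubated for 48 hours before percent growth was determined.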 Unmarked numbers belong to inactive results. Active and inactive are the calls of the source. Rule for the calls: active = growth percent below 10; inactive = the rest.
What was measured:
Assay in all cases: NCI-60 one-dose screen, 48 h (100 = growth as untreated, 0 = no growth, -100 = all killed)
Details in all cases: 10 µM
[1] = tested on: DU-145 prostate
[2] = tested on: K-562 leukemia
[3] = tested on: MALME-3M melanoma
[4] = tested on: MDA-MB-231 breast
[5] = tested on: RXF 393 renal
[6] = tested on: SF-268 CNS
[7] = tested on: SF-295 CNS
[8] = tested on: SF-539 CNS
[9] = tested on: UACC-257 melanoma
[10] = tested on: M14 melanoma

| Compound | growth [1] | growth [2] | growth [3] | growth [4] | growth [5] | growth [6] | growth [7] | growth [8] | growth [9] | growth [10] |
| --- | --- | --- | --- | --- | --- | --- | --- | --- | --- | --- |
| Nc1ncc(-c2ccc(C(F)(F)F)cc2)c(NC2CCCCCC2)n1 | 64.2% | 16.2% | -21.4% (active) | 65.1% | 50.3% | 56.1% | -20.9% (active) | 65.2% | -13.5% (active) | 27.8% |
| CCc1ccc(Nc2cc(C)nc3nc(C)nn23)cc1 | 29.5% | -24.3% (active) | -90.2% (active) | -58.3% (active) | -66.5% (active) | 37.8% | 33.1% | 0.337% (active) | -84.8% (active) | -93.6% (active) |
| Cc1ccc2oc(=O)cc(/C(=C3/C=CC=N3)c3ccc[nH]3)c2c1 | 0.492% (active) | -0.946% (active) | 25.6% | -6.98% (active) | -21.7% (active) | 12.7% | -23.9% (active) | -33.6% (active) | 6.21% (active) | -7.95% (active) |
| FC(F)(F)c1ccc(-c2cnc(Cl)nc2NC2CCCCCC2)cc1 | 59.7% | 11.9% | -42.8% (active) | 47.4% | 31.3% | 39.4% | -45.6% (active) | 75.1% | -10.3% (active) | 21.8% |
| COc1cc(C(c2c[nH]c3ccccc23)N2CCCC2)ccc1OCc1ccccc1 (stereo not given) | 95.9% | 71.2% | 81.8% | 58.4% | 52.9% | 74.6% | 93.8% | 4.28% (active) | 85.3% | 88.2% |
| Fc1cc(-c2ncc(-c3cc(F)c(F)c(F)c3)c(NC3CCCCCC3)n2)cc(F)c1F | 105% | 101% | 140% | 104% | 96.1% | 107% | 90.1% | 105% | 87.6% | 109% |
| O=C(N/N=C\c1cc(Cl)ccc1O)c1ccncc1 | 48.3% | 39.1% | 80% | 56% | 57.4% | 37.5% | 77.2% | 63.6% | 53.7% | 47.6% |
| CCCc1c(C)nc2scc(-c3ccc(Cl)cc3)n2c1=O | 105% | 99.3% | 116% | 109% | 92.7% | 98.3% | 105% | 101% | 110% | 107% |
| CC(=O)c1ccc(NCn2nc(-c3ccc(Cl)cc3)oc2=S)cc1 | 109% | 88.1% | 114% | 87.8% | 117% | 109% | 102% | 95% | 93% | 104% |
| O=C(CCl)N1c2ccccc2Sc2ccc3ccccc3c21 | -90.8% (active) | -0.331% (active) | -43.4% (active) | -72.5% (active) | -33.4% (active) | -59.4% (active) | -2.09% (active) | -60.9% (active) | -36.6% (active) | -52.1% (active) |
| CCCCC(=O)N(c1ccc(Nc2c3ccccc3nc3cc([N+](=O)[O-])ccc23)cc1)S(C)(=O)=O | 26.3% | 64.3% | 92.7% | 84.6% | 75.8% | 53% | 34.4% | 79.8% | 79.8% | 92.9% |
| COc1ccc(-c2nnc(SC/C(=N\O)c3ccccc3)o2)cc1 | 100% | 94.2% | 109% | 92.3% | 120% | 95.8% | 101% | 92.7% | 121% | 104% |
| O/N=C1\CCC2CCCCC2C1 (stereo not given) | 113% | 106% | 98.2% | 114% | 104% | 103% | 93.6% | 88.8% | 107% | 102% |
| COc1cccc(C(=O)N(c2ccc(F)c(F)c2)C(C(=O)NC(C)(C)C)c2cc3c(C)cc(C)cc3nc2Cl)c1 (stereo not given) | 75.5% | 55.8% | 95% | 47.4% | 72.3% | 64.7% | 54% | 79.4% | 79.6% | 64.9% |
| Nc1cc(O)cc(O)c1 | 103% | 99.5% | 97.5% | 93.9% | 120% | 100% | 94.9% | 92.1% | 108% | 100% |
| C=C1C(=O)O[C@H]2[C@H]1CC/C(COC(=O)OCCCCCOC(=O)OC/C1=C/CC[C@@]3(C)O[C@H]3[C@H]3OC(=O)C(=C)[C@@H]3CC1)=C\CC[C@@]1(C)O[C@@H]21 | -4.53% (active) | 1.11% (active) | -30.1% (active) | -87% (active) | -69.8% (active) | 7.62% (active) | 45.4% | -33.1% (active) | -87% (active) | -45.5% (active) |
| c1ccc(COCC[P+](c2ccccc2)(c2ccccc2)c2ccccc2)cc1 | 15% | 3.16% (active) | 4.01% (active) | 5.14% (active) | 29.6% | 15.4% | -46% (active) | 18.5% | -22.7% (active) | 10.9% |
| N#Cc1ccc(-n2cnc(NC(=O)[C@H]3CCN(C#N)C3)c2)cc1 | 29.7% | 17.8% | -14.1% (active) | 14.8% | -54.8% (active) | 29.9% | 42% | -9.26% (active) | 42.3% | 29.1% |
| COc1ccc(C(=O)/C=C/c2cc(-c3ccc(OC)c(OC)c3)n[nH]2)cc1OC | -25.8% (active) | 5.44% (active) | -47.5% (active) | -18.7% (active) | -79.3% (active) | -28% (active) | 18% | -99.3% (active) | 11.7% | 18.1% |
| Cc1ccc(C)c2c1sc1nc3n[nH]c(N)c3c(=N)n12 | 111% | 98.3% | 128% | 101% | 112% | 109% | 106% | 101% | 104% | 108% |

From PubChem BioAssay (NCI)
